Screens as filed in PubChem BioAssay.
NS3h inh CB – blocks HCV NS3 helicase binding to DNA; NS3h Cy5-dT15 DNA binding, fluorescence polarization; inhibition, % at 100 µM; 16,000 compounds, 1.6% hits;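 active means inhibition above the average over every tested compound plus 3 SD, cut at about 40% in these data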
Cy5 interf NS3h – counter-screen for HCV NS3 helicase inhibitors: fluorescence interference | fluorescence interference ratio at 100 µM | Cy5-dT15 DNA with NS3h; actives lie on both sides; signal over control mean, under 1 quenches | 16,000 compounds, 6% hits;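 active means compound fluorescence over control fluorescence at most 0.8, a quencher, or at least a set upper limit, an enhancer; inactive means ratio between 0.8 and the set upper limit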
NS3h confirm – hepatitis C NS3 helicase inhibition, confirmation; shares compounds with NS3h inh CB; NS3h binding to Cy5-dT15 DNA, fluorescence polarization; inhibition, % at 100 µM; 240 compounds, 20% hits; AID 720485;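 active means percent inhibition of 50% or more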
SSB-DNA FP CB – counter-screen for HCV NS3 helicase inhibitors: E. coli SSB binding | shares compounds with NS3h inh CB | 240 compounds, 40% hits | inhibition, % at 100 µM | E. coli SSB binding Cy5-dT15, fluorescence polarization | AID 720486;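 active means inhibition of at least 50%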;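 further: displacers lower Cy5 polarization so higher inhibition means more SSB displaced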
Target sequence (P0AGE0 whole entry, looked up): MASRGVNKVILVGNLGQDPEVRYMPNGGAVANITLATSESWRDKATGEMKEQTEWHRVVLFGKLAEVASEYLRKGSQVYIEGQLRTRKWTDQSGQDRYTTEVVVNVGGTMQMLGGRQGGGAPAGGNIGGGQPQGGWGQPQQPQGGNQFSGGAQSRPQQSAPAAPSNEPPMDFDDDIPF
Cy5 SSB fluor CB – enhances or quenches Cy5-DNA fluorescence with E. coli SSB | Cy5-dT15/E. coli SSB fluorescence interference; actives lie on both sides | 240 compounds, 8% hits | fluorescence interference ratio at 100 µM | shares compounds with NS3h inh CB;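 active means fluorescence interference ratio at or above 1.2, signal boosting, or at or below 0.8, signal quenching; inactive means ratio between 0.8 and 1.2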
Cy5 interf conf – confirmation counter-screen for HCV NS3 helicase inhibitors: fluorescence interference; AID 720489; fluorescence interference ratio at 100 µM, hits read low; shares compounds with NS3h inh CB; Cy5-dT15 DNA/NS3h fluorescence interference counterscreen; 240 compounds, 44% hits;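 active means fluorescence interference ratio at or below 0.8 quencher or at or above a set limitenhancer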
Large screens that a line does not name were inactive (follow-up assays come after a bar, where shown). An excerpt weighted towards active compounds, which were near 7.6% of everything screened.

O=C(Nc1ccc(-c2nc3ccccc3o2)c(O)c1)c1ccc(-c2cccc(Cl)c2)o1	none
O=C1/C(=C/c2ccc([N+](=O)[O-])cc2)NC(=S)N1c1ccccc1	none
O=C(Nc1ccc(C(=O)O)cc1)/C(=C/c1cccc([N+](=O)[O-])c1)NC(=O)c1ccccc1	none
O=[N+]([O-])c1ccc(-c2ccc(/C=C/c3ccc4ccccc4n3)o2)cc1	none
CC(C)c1ccc(/C=C(\NC(=O)c2ccccc2)C(=O)NC2CCS(=O)(=O)C2)cc1 (stereo unspecified)	none
O=C(CSc1nc2ccccc2[nH]1)Nc1ccc(F)c([N+](=O)[O-])c1	none
Cc1c(NC(=O)c2cnn3c2NC(c2cccs2)CC3C(F)(F)F)c(=O)n(-c2ccccc2)n1C (stereo unspecified)	none
O=C(O)c1cccc2c1NC(c1cccc3ccccc13)C1CC=CC21 (stereo unspecified)	NS3h inh CB 50 | NS3h confirm inactive | SSB-DNA FP CB inactive | Cy5 SSB fluor CB inactive | Cy5 interf conf inactive
Cc1ccc(N2C(=O)C=CC2=O)c(Br)c1	NS3h inh CB 76 | NS3h confirm 62 | SSB-DNA FP CB inactive | Cy5 SSB fluor CB inactive | Cy5 interf conf inactive
COCCNC(=O)c1ccc(Cl)c([N+](=O)[O-])c1	none
COC(=O)c1cccc(N2C(=O)C=CC2=O)c1	NS3h inh CB 46 | NS3h confirm inactive | SSB-DNA FP CB inactive | Cy5 SSB fluor CB inactive | Cy5 interf conf 0.73
Cc1nc(Nc2nc3ccccc3o2)[nH]c(=O)c1C	none
O=C1NC(=Nc2ccc(Br)cc2)S/C1=C\c1ccc2c(c1)OCO2	none
CC1S/C(=N\N=C/c2cccc(Br)c2)NC1=O (stereo unspecified)	none
O=c1c2c(nc3cc(-c4cccs4)[nH]n13)CCS2	NS3h inh CB 60 | NS3h confirm inactive | SSB-DNA FP CB inactive | Cy5 SSB fluor CB inactive | Cy5 interf conf inactive
O=C1NC(=O)N(c2ccccc2)C(=O)/C1=C\c1cccc(OCc2ccccc2F)c1	none
CC(C)CCNC(=O)C(=O)NCc1ccc(Cl)cc1	none
Cc1ccc2c(c1)C1(c3ccccc3)Nc3ccc(C)cc3C1(c1ccccc1)N2 (stereo unspecified)	none
O=C(Nc1cccc(Br)c1)c1cc([N+](=O)[O-])ccc1Cl	none
COc1nsnc1NS(=O)(=O)c1ccc(NC(=S)NC(=O)c2sc3cc(F)ccc3c2Cl)cc1	NS3h inh CB 94 | NS3h confirm inactive | SSB-DNA FP CB inactive | Cy5 SSB fluor CB inactive | Cy5 interf conf 0.76
COc1ccc(N2N=C(c3ccc(C)cc3)CC2c2cccs2)cc1 (stereo unspecified)	none
COc1ccc(NC(=O)Cc2cccc3c(S(=O)O)cccc23)cc1	none
CCc1c(C#N)c(N)nc(SCC(=O)c2cc3ccccc3oc2=O)c1C#N	none | NS3h confirm inactive | SSB-DNA FP CB inactive | Cy5 SSB fluor CB inactive | Cy5 interf conf 0.76
CCN(CC)c1ccc(/C=C/c2[nH]c(=O)[nH]c(=O)c2[N+](=O)[O-])c(OC)c1	NS3h inh CB 54 | NS3h confirm inactive | SSB-DNA FP CB inactive | Cy5 SSB fluor CB inactive | Cy5 interf conf inactive
CN1C(=O)NC(=O)/C(=C\c2ccc(Cl)cc2Cl)C1=O	NS3h inh CB 74 | NS3h confirm inactive | SSB-DNA FP CB inactive | Cy5 SSB fluor CB inactive | Cy5 interf conf inactive
COc1cc(/C=N\N2C(=O)CSC2=S)ccc1OCCOc1ccc(C(C)(C)C)cc1	none
O=C1NN(c2ccc(F)c(Cl)c2)C(=O)/C1=C\c1ccc(-c2cccc(C(=O)O)c2)o1	NS3h inh CB 43, Cy5 interf NS3h 0.8 | NS3h confirm inactive | SSB-DNA FP CB inactive | Cy5 SSB fluor CB inactive | Cy5 interf conf inactive
Cc1ccc(N2C(=O)c3ccccc3NC2c2cccc(F)c2)cc1 (stereo unspecified)	none | NS3h confirm inactive | SSB-DNA FP CB inactive | Cy5 SSB fluor CB inactive | Cy5 interf conf 0.72
O=C(Nc1cccc([N+](=O)[O-])c1)c1ccc(-c2ccc(Cl)cc2)o1	none
O=C1/C(=C/c2ccccc2OCc2ccc([N+](=O)[O-])cc2)SC(=S)N1Cc1ccccc1	none
CCOc1cc(/C=C(\C#N)c2nn(CCO)c(N)c2C#N)cc(Br)c1OC	none
Fc1ccccc1OCCSc1nc2ccc(Br)cc2[nH]1	none
N#Cc1c(-c2ccco2)c2c([nH]c1=S)CCCC2	none
